Experimental data published in PubChem BioAssay (NCATS).
Results filed as inconclusive are left out. Entries that show only a call come without a potency. Unmarked numbers belong to inactive results. The source made the active and inactive calls. Calls come from the whole dose curve; as a rule, active = well fitted curve in the direction sought with a large enough effect; inconclusive = small, poorly fitted or top-dose-only effect, or another doubt; inactive = no such curve, though single readings can be large; an effect the other way counts as inactive or inconclusive.

Columns and labels:
[1] = qHTS of pediatric cancer cell lines to identify multiple opportunities for drug repurposing: Primary screen for SJ-GBM2 cells (AID 1347091)
In short: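 Viability measured as metabolically active cells via CellTiter-Glo luminescence following 48 hours of compound exposure, 11-point dilutions in confirmatory testing. 500-1,000 cells/well plated 5 hours before dosing; controls were DMSO and 2.3 µM bortezomib.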

[2] = qHTS of pediatric cancer cell lines to identify multiple opportunities for drug repurposing: Primary screen for A673 cells (AID 1347092); note: nearly all actives have a fitted effect of over 45% in size
In short: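 48 h compound exposure, A673, 500-1,000 cells/well, 37 degrees C/5% CO2. MIPE: 11-point, 0.78 nM-46 µM; NPC: 8-point, 0.59 nM-46 µM (final). Readout CellTiter-Glo luminescence after 15 min RT.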

[3] = qHTS of pediatric cancer cell lines to identify multiple opportunities for drug repurposing: Primary screen for SK-N-MC cells (AID 1347093)
In short: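 Metabolically active cells were quantified by ATP-dependent luminescence (CellTiter-Glo, 15 min at room temperature) following 48 h treatment. Cells had been plated at 500-1,000 per well and settled for 5 h beforehand.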

[4] = qHTS of pediatric cancer cell lines to identify multiple opportunities for drug repurposing: Primary screen for BT-37 cells (AID 1347094)
In short: (§1)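 Cells seeded at 500-1,000 cells/well in growth media, rested 5 hours at 37 degrees C, 5% CO2, then dosed; MIPE compounds at 11-point (from 0.78 nM) and NPC at 8-point (from 0.59 nM) final concentrations. Viability by CellTiter-Glo luminescence after 48 hours.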

[5] = qHTS of pediatric cancer cell lines to identify multiple opportunities for drug repurposing: Primary screen for U-2 OS cells (AID 1347096); note: nearly all actives have a fitted effect of over 50% in size
In short: (§2)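 Viability after 48 h compound treatment at 37C, 500-1,000 cells/well, read as ATP luminescence with CellTiter-Glo. Primary screens used 11-point (MIPE, 0.78 nM-46 µM) or 8-point (NPC, 0.59 nM-46 µM) final concentrations; follow-up screens used 11-point dilutions.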

[6] = qHTS of pediatric cancer cell lines to identify multiple opportunities for drug repurposing: Primary screen for Saos-2 cells (AID 1347097); note: nearly all actives have a fitted effect of over 40% in size
In short: as §1

[7] = qHTS of pediatric cancer cell lines to identify multiple opportunities for drug repurposing: Primary screen for SK-N-SH cells (AID 1347098); note: nearly all actives have a fitted effect of over 65% in size
In short: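 Cells (500-1,000/well) rested 5 h, then received compounds for 48 h; metabolically active cells were measured by CellTiter-Glo luminescence. Final concentrations spanned up to 46 µM (MIPE, 11-point) or 0.59 nM-46 µM (NPC, 8-point) in primary screens, 11-point in follow-ups.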

[8] = qHTS of pediatric cancer cell lines to identify multiple opportunities for drug repurposing: Primary screen for NB1643 cells (AID 1347099); note: nearly all actives have a fitted effect of over 50% in size
In short: as §1

[9] = qHTS of pediatric cancer cell lines to identify multiple opportunities for drug repurposing: Primary screen for LAN-5 cells (AID 1347100)
In short: as §2

[10] = qHTS of pediatric cancer cell lines to identify multiple opportunities for drug repurposing: Primary screen for NB-EBc1 cells (AID 1347095)
In short: as §1
Potency is the fitted concentration of half-maximal effect.

Row | SMILES | Potency [1] | Potency [2] | Potency [3] | Potency [4] | Potency [5] | Potency [6] | Potency [7] | Potency [8] | Potency [9] | Potency [10]
1 | Cc1ccc(C(=O)c2ccc(CC(=O)O)n2C)cc1 | inactive | inactive | inactive | inactive | inactive | inactive | inactive | inactive | inactive | –
2 | Nc1c(CC(=O)O)cccc1C(=O)c1ccc(Br)cc1 | inactive | inactive | inactive | inactive | inactive | inactive | inactive | inactive | inactive | inactive
3 | NCCO | inactive | inactive | inactive | inactive | inactive | – | – | – | inactive | inactive
4 | Cc1c(N)c(=O)n(-c2ccccc2)n1C | inactive | inactive | inactive | inactive | inactive | inactive | inactive | inactive | inactive | inactive
5 | N=C(N)N | inactive | inactive | inactive | inactive | inactive | inactive | inactive | inactive | inactive | inactive
6 | CN(C)CCn1nnnc1SCC1=C(C(=O)O)N2C(=O)[C@@H](NC(=O)Cc3csc(N)n3)[C@H]2SC1 | inactive | inactive | inactive | inactive | inactive | inactive | inactive | inactive | inactive | inactive
7 | c1ccc2sc(SN3CCOCC3)nc2c1 | inactive | inactive | inactive | inactive | inactive | inactive | inactive | inactive | inactive | inactive
8 | CC(=O)c1ccc(OCC(=O)N2CCCCC2)cc1 | inactive | inactive | inactive | inactive | inactive | inactive | inactive | inactive | inactive | –
9 | COC(=O)c1nc(Cl)c(Cl)nc1N | 5.31 µM (active) | 2.11 µM (active) | 0.668 µM (active) | 13.8 µM (active) | 13.3 µM (active) | 2.37 µM (active) | 3.44 µM (active) | – | 3.35 µM (active) | 1.33 µM (active)
10 | CNC(=O)c1c(I)c(NC(=O)CCCCC(=O)Nc2c(I)c(C(=O)O)c(I)c(C(=O)NC)c2I)c(I)c(C(=O)O)c1I | inactive | inactive | inactive | inactive | inactive | inactive | inactive | inactive | inactive | –
11 | Nc1cc(-c2ccncc2)c[nH]c1=O | inactive | inactive | inactive | inactive | inactive | inactive | inactive | inactive | – | –
12 | Cc1c(Nc2ncccc2C(=O)O)cccc1C(F)(F)F | inactive | inactive | 21.1 µM (active) | inactive | inactive | inactive | inactive | inactive | inactive | –
13 | Cc1ccc(O)c(-n2nc3ccccc3n2)c1 | inactive | inactive | inactive | inactive | inactive | inactive | inactive | inactive | inactive | –
14 | Cc1[nH]cnc1CN1CCc2c(c3ccccc3n2C)C1=O | inactive | inactive | inactive | inactive | inactive | inactive | inactive | inactive | inactive | –
15 | Clc1ccccc1-c1nc(-c2ccncc2)no1 | inactive | inactive | inactive | inactive | inactive | inactive | – | inactive | inactive | –
16 | Nc1ccc(O)c([N+](=O)[O-])c1 | inactive | inactive | – | inactive | inactive | – | – | inactive | – | inactive
17 | N=C1N=C(N)c2cc3ccccc3cc21 | 24.3 µM (active) | 19.3 µM (active) | 6.86 µM (active) | 15.9 µM (active) | – | 24.3 µM (active) | 25 µM (active) | 19.3 µM (active) | 24.3 µM (active) | –
18 | Cc1ccc2c(n1)Oc1ccc(C(C)C(=O)OCC(=O)N(C)C)cc1C2 (configuration not stated) | inactive | inactive | inactive | inactive | inactive | – | inactive | inactive | inactive | –
19 | CCOC(=O)c1ccccc1O | inactive | 0.001 µM (active) | inactive | inactive | inactive | inactive | inactive | inactive | inactive | –
